Data on 106 compounds can be found in ChEMBL document CHEMBL3988442, “University of Dundee, Small-Polar-MMV Screening Library” (2021).

Out of some 48,000 compounds screened, about 13,000 (27%) showed an effect of 50% or more. The list shows a part of the results.

This assay has as its system Wolbachia pipientis. As to the kind of experiment: Anti-Wolbachia Cell-Based Screen. Type of assay: functional. Set-up: scale not given: in the data most compounds retested in dose-response had high values. As to conditions: 5 µM.
Take `Cc1nn(C)c(C)c1CN(Cc1cccn1-c1cccnc1)C(C)C`: the “Percent Effect” value is given as -3.784%.
For `Cl.Cl.c1c(CN2CCCC2)nc2n1CCNC2`, the “Percent Effect” value came out at 4.335%.
For `Cc1nn(CC(C)C)c(N(C)C)c1CNCc1ccccc1CO` the value was 116.8%; for `CCc1nc2n(n1)CCCC2NC(=O)Nc1cccc(F)c1F` (stereo unspecified), -21.46%; for `O=C(NCc1cccnc1)C1CC(=O)N(CC2CC2)C1` (stereo unspecified), 7.078%.
For `O=S(=O)(CCN1CCOC(Cn2cccn2)C1)c1ccccc1` (stereo unspecified) the value was -8.739%.
For `O=C(CC1CCCCC1)NC1CCCCNC1=O` (stereo unspecified) the value was 129.3%; for `CCn1cc2c(n1)C(COCC1CC1)CN(c1ccc(C)nn1)C2` (stereo unspecified), 10.52%.
Regarding `CC(C)N(C(=O)c1ccnc(OCC(F)(F)F)c1)c1cccnc1`, the “Percent Effect” value stood at -10.5%.
For `Cc1noc(-c2cnc(NC(C)C)nc2-c2ccco2)c1C` the value was 118.1%.
On to `CCn1cnnc1C1CCN(C(=O)c2ccc(C(=O)OC)s2)CC1`, for which the “Percent Effect” value worked out at -1.592%.
Then `CC1CCCCN1C(=O)CCn1cnc2sccc2c1=O` (stereo unspecified), with -3.502%.
Then `CN(C)c1ncc(I)c(C2CCCN2S(C)(=O)=O)n1` (stereo unspecified), with 113.9%; and `CC(C)(CN1CCCC1)CN1CCC(Cn2cc(CCO)nn2)CC1`, with 39.97%; and `Cc1ccsc1C(=O)Nc1cc(Br)c(=O)n(C)c1`, with -6.468%.
On to `CC(C)(NCC(=O)NCC(F)(F)F)c1ccc2c(c1)OCCO2`, for which the “Percent Effect” value is 5.568%.
Then `COc1ccccc1[C@@H]1CN(Cc2cc(C(C)(C)C)[nH]n2)C[C@H]1C(=O)O`, with -3.476%; and `Cc1ccn(-c2cncc(C(N)=O)c2)n1`, with -45.7%; and `Cn1nc(Br)c2c(=O)n(CCc3ccccc3)cnc21`, with -21.91%.
For `CC(=O)N1CCCC1c1ccc(C(=O)N2CCOCC2)s1` (stereo unspecified) the value was -4.925%.
For the compound `CCC(=O)N1CCC(c2ncncc2C)CC1`, the “Percent Effect” value is on record as 105.8%.
Then `O=C1[C@H]2CN(c3cnccn3)C[C@H]2CN1CC1CC1`, with -18.33%.
Take `COC(=O)C(c1cc(F)ccc1F)N(C)C(=O)c1ccccn1` (stereo unspecified): the “Percent Effect” value amounted to 114.5%.
For `COC(=O)CCC(=O)N1CCc2nc(C(=O)N3CCCCC3)sc2CC1` the value was -23.17%; for `Cn1cc(C(=O)CC2CCCN2C(=O)c2coc3ccccc23)cn1` (stereo unspecified), 99.8%; for `Nc1nccnc1C(=O)N1CCN(CCOc2ccccc2)CC1`, -15.87%.
`CC(C)(C)c1coc([C@@H]2COCCN2Cc2csnn2)n1`: the “Percent Effect” value is given as -9.121%.
Then `CCN1C(=O)CC[C@@H]2[C@H]1CCN2C(=O)Cc1cccc(OC)c1`, with -2.508%; and `Oc1nnc(-c2ccccc2)c2sc(N3CCCCC3)nc12`, with -2.363%; and `CCOc1ccc(C(=O)NCCCNc2ncccn2)cc1`, with -0.3981%.
For `CCc1ccc(C(=O)N2CCCn3nnc(Cn4cccn4)c3C2)cc1` the value was 1.938%; for `CCCC(C)Sc1nnnn1C1CCOCC1` (stereo unspecified), -26.91%.
Then `CNC(=O)COc1ccc(CNc2c(Cl)cccc2C#N)cc1`, with -7.522%.
As for `Cc1cccc(CN2CCCC3(CCN(CC4CCCO4)CC3)C2)n1.O=C(O)C(F)(F)F.O=C(O)C(F)(F)F` (stereo unspecified), the “Percent Effect” value is 92.13%.
Then `CC(=O)N1CCCC(c2ccnc(Nc3cnccn3)c2)C1` (stereo unspecified), with 134%; and `O=C([C@H](O)c1ccccc1)N1CCN(c2cccc(Cl)c2)C(=O)C1`, with -7.931%; and `Cc1ccsc1-c1nccn1CCN1CCCCC1CO` (stereo unspecified), with 8.185%.
For `Cc1cc(C)n(C2CN(C(=O)c3cn4ccsc4n3)C2)n1` the value was -20.57%.
For `COCc1nc(CN2CCOC(CN(C)c3cccnn3)C2)cs1` (stereo unspecified) the value was 6.806%; for `CCC(Cn1ccc2[nH]c(=O)c(C#N)cc2c1=O)OC` (stereo unspecified), -23.91%; for `CC(Cn1ccnc1)NC(=O)N(C)Cc1ccco1` (stereo unspecified), 7.542%.
For the compound `N#Cc1cccc(N2CCC3(CC2)Nc2ccccc2NC3=O)n1`, the “Percent Effect” value is -5.007%.
`COc1ccc(CCC(=O)Nc2cccnc2N2CCCC2)cc1Br`: the “Percent Effect” value was 3.443%.
For the compound `Cc1cc(NCC2(O)CCOCC2)c2ccccc2n1`, the “Percent Effect” value is reported as 18.91%.
For `Cc1ccc(NC(=O)N2CCOC(C)C2)cc1Cl` (stereo unspecified) the value was 8.105%; for `O=C(NC1CC1)c1nc2c(s1)CCCN2c1ccccc1`, 3.118%; for `CN(CCC(O)c1ccccc1)Cc1nc(-c2ccccc2)no1` (stereo unspecified), 118.9%.
For `COc1ccccc1NC(=O)NCc1nnc(SC)n1C` the value was 134.3%.
For `COc1ncccc1CN1CCC2(CC1)CN(c1ccccn1)CCO2.O=C(O)C(F)(F)F.O=C(O)C(F)(F)F.O=C(O)C(F)(F)F` the value was 8.158%; for `COc1ccc(O[C@H]2COCCN(Cc3cccc4c3OCO4)C2)cc1`, -9.045%.
For the compound `CCOCC1C[C@@H]2OCCN(C(=O)c3ccc[nH]3)[C@H]2C1` (stereo partly specified), the “Percent Effect” value was -14%.
For `CCCn1ncnc1C(C)NC(=O)CC1CCN(C(C)C)CC1` (stereo unspecified) the value was -1.645%; for `O=C(CCc1cccnc1)N1CCCC(n2cncn2)C1` (stereo unspecified), -7.114%.
For `CO[C@H]1CN(C(=O)c2cccc(C)n2)CC[C@@]12CCCO2` the value was 114.9%; for `Cn1nc(CNC(=O)CC#N)c2c1CN(CC1CC1)CC2.O=C(O)C(F)(F)F`, -7.895%.
`Cc1cccc(CN2CCN(C(=O)c3ccc(C)[nH]c3=O)CC2)c1`: the “Percent Effect” value was -0.706%.
Then `CCOC(=O)[C@H]1[C@@H](O)C(=O)N(C)C12CCN(C(=O)c1ccccc1)CC2`, with 113.3%.
Then `Cc1ccc(CN2CCn3c(CN4CCN(C)CC4)cnc3C2C)s1.O=C(O)C(F)(F)F.O=C(O)C(F)(F)F.O=C(O)C(F)(F)F` (stereo unspecified), with 98.84%.
Then `COc1cccc(CN2CCOC(Cn3nc(C)cc3C)C2)c1` (stereo unspecified), with -2.903%; and `CC(c1cccnc1)N(C)Cc1csc(-c2ccccn2)n1` (stereo unspecified), with 4.015%.
`COCc1nc(C(=O)N2CCN(Cc3ccsc3)CC2)cs1`: the “Percent Effect” value is given as -16.22%.
For `O=C(c1cnccn1)N1C[C@@H]2CC[C@H](C1)N(C(=O)Cc1ccsc1)C2` the value was 0.9084%.
Turning to `CCCc1ccc(CN2CCN(c3ncccn3)[C@@H]3CS(=O)(=O)C[C@@H]32)o1`, the “Percent Effect” value came out at -1.361%.
For `COc1cccc(CNC(=O)CCOc2ccccc2C)c1` the value was 9.384%; for `Cc1ccc(C(=O)NCCNC(=O)N(C)C(C)c2ccccn2)cc1` (stereo unspecified), -4.194%.
For `N#Cc1ccc(CNCC(C(=O)N2CCOCC2)c2ccccc2)cc1` (stereo unspecified) the value was -11.01%.
On to `CCSC1(CNc2ncc(Br)cn2)CCOCC1`, for which the “Percent Effect” value is given as -0.7161%.
Then `c1cc(-c2n[nH]c(CNc3nnc(C4CC4)o3)n2)ccn1`, with -23.66%; and `Cc1noc(C)c1CCC(=O)N[C@@H]1CCC[C@@H](Oc2cccnc2)[C@@H]1O`, with 114.3%.
Consider `N#Cc1ccc(N2CCCC3(CCC(=O)N3CC3CC3)CC2)nc1.O=C(O)C(F)(F)F` (stereo unspecified), for which the “Percent Effect” value is given as 105.4%.
Then `Cc1ccc(-c2nc(CN(Cc3ccco3)C3CCS(=O)(=O)C3)cs2)o1` (stereo unspecified), with 9.055%; and `O=C(N[C@@H]1CCNC[C@H]1O)c1ccc(F)c(F)c1`, with 7.783%; and `CCn1ccnc1S(=O)(=O)Cc1ccc(C(N)=O)cc1`, with -8.81%.
For `Cc1ccsc1CNC(=O)NC(C)c1ccc2c(c1)CCC(=O)N2` (stereo unspecified) the value was 96.96%.
Then `O=C(NCC1CCCCO1)c1cc(Cn2cnc3ccccc32)[nH]n1` (stereo unspecified), with -5.339%; and `CC(=O)N1N=C(c2ccccc2)OC1C(=O)NCCOc1ccccc1` (stereo unspecified), with 130.7%; and `CC(=O)N1CCCN(C(=O)NCCCN(C)S(C)(=O)=O)CC1`, with -3.578%.
Take `Cc1nc(CN2CCCC(Cn3cc(CCO)nn3)C2)c[nH]1` (stereo unspecified): the “Percent Effect” value is given as 12.54%.
Then `CC(C)c1noc([C@@H]2Cc3[nH]cnc3CN2C(=O)Nc2ccccc2)n1`, with 2.136%; and `Cn1ncc2c(N3CCCC(C)(O)C3)nc(C(C)(C)C)nc21` (stereo unspecified), with -0.5703%.
For `O=C(CSc1ccncc1)N1CCC2(CC1)c1ccccc1CC2O` (stereo unspecified) the value was -6.227%; for `COC1CCC(N(C)c2ccnc(N(C)C)n2)CC1` (stereo unspecified), 2.902%.
For `CCN(C)CC(=O)N1CCC(c2cc(N3CCOCC3)nc(C)n2)CC1` the value was 25.94%; for `CC[C@@H](C)[C@@H](N)C(=O)Nc1cccc(-c2cnc(N(C)C)nc2)c1`, 111.5%; for `O=C(O)C(F)(F)F.O=C(O)C(F)(F)F.c1cncc(COCc2nnc3n2CCN(Cc2ccsc2)C3)c1`, -0.7002%.
On to `Cc1nnc2n1CC(CNCc1nc(-c3ccsc3)no1)CC2` (stereo unspecified), for which the “Percent Effect” value is recorded as -10.67%.
For `Fc1ccc2[nH]c(C3CCCN3Cc3c[nH]cn3)nc2c1` (stereo unspecified) the value was -35.05%; for `Cc1cc2c(=O)n3c(nc2s1)CCN(Cc1cnc(C)n1C)CC3.Cl`, 108.4%; for `Cc1cc2nc(CO[C@H]3CN(C4CCN(C)CC4)C[C@H]3F)[nH]c2cc1C`, -19.54%.
Then `Cc1nc(S(=O)(=O)CCn2cccn2)n(C2CCCCC2)c1C`, with -17.58%; and `O=C(Cc1ccccc1)NCCNCc1cccc(O)c1`, with 87.97%.
For `CCN1CCOC(CNCc2ccccc2OCc2ccccn2)C1` (stereo unspecified) the value was 9.704%; for `O=C(Nc1cc(C(F)(F)F)c[nH]c1=O)N1CCSCC1`, 108.7%; for `CCc1nnc(Nc2cc(C)nc(C3CCN(c4ccncn4)C3)n2)s1` (stereo unspecified), 171.2%.
Regarding `CCCc1nccn1-c1ccc(C(C)O)cc1` (stereo unspecified), the “Percent Effect” value came to -9.636%.
`Cc1occc1C(=O)N1CCC2(CCCN(Cc3nccs3)C2)C1.O=C(O)C(F)(F)F` (stereo unspecified): the “Percent Effect” value is listed as 1.287%.
For `Cc1nn(C)c(C)c1NC(=O)CNc1ccc(F)c(C(F)(F)F)c1` the value was -4.336%; for `CCCN(Cc1cccnc1)C1CC(C)(C)NC(C)(C)C1.O=C(O)CC(O)(CC(=O)O)C(=O)O`, 90.76%; for `CN(C)S(=O)(=O)NCC1(c2ccccc2Br)CC1`, -6.253%.
For `Cc1ccc(-c2nc(CN3CCn4c(C)nnc4C3)cs2)o1` the value was 51.15%; for `Cc1ccc(C(=O)N2CCN(CCC(C)(C)C)CC2)c(=O)[nH]1`, -8.325%; for `COc1ccc(-c2n[nH]cc2CN(C)Cc2ccoc2)c(F)c1`, 10.13%.
For `Cc1nc(C)c(Cc2nc(C3CC3)n[nH]2)c(=O)[nH]1` the value was -38.01%.
With `CC(C)CSCCN1CCN(S(C)(=O)=O)CC1`, the “Percent Effect” value is listed as 87.34%.
Then `Cc1ccc(NC(=O)N2CCN(C(=O)CC3CCCC3)CC2)s1`, with -2.154%; and `CN(C)CCOCC1CN(Cc2cccc(F)c2)Cc2nccn2C1.O=C(O)C(F)(F)F.O=C(O)C(F)(F)F` (stereo unspecified), with 63.4%.
